# In PubChem BioAssay (NCI):
# This is part of a sample that, as a whole, favours compounds with a hit. Of some 83,000 tested, about 20% had one in any assay.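 Plates (96-well) were seeded with cells, treated with compound at one concentration, and incubated for 48 hours before percent growth was determined.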 Unmarked numbers belong to inactive results. Calls of active or inactive are those of the source. How the source made its calls: active means growth percent below 10; inactive means the rest.
# System: COLO 205 colon
# Assay: NCI-60 one-dose screen, 48 h (100 = growth as untreated, 0 = no growth, -100 = all killed)
# Conditions: 10 µM unless noted
row,SMILES,growth
1,O=c1[nH]n(C(=S)N/N=C/c2ccccc2Cl)c(=O)c2ccccc12,-60.9% (active)
2,Cn1cc(-c2nnc(N)nc2-c2c[nH]c3ccc(F)cc23)c2cccnc21,26.9%
3,CN1CCN(Cc2ccc(C(=O)Nc3cccc(C#Cc4cccc5[nH]nc(N)c45)c3)cc2C(F)(F)F)CC1,-87% (active)
4,Cc1ccccc1[C@H]1C(C(=O)c2ccc(Cl)cc2)C2(N[C@@H]1c1ccccc1)C(=O)Nc1ccc(Br)cc12 (stereo not given in full),-34.5% (active)
5,N#Cc1c(-c2cccc(Cl)c2Cl)cc(-c2ccc3ccccc3c2)[nH]c1=O,116%
6,NS(=O)(=O)c1ccc(-n2cc(-c3cccc(NC(=O)c4cc(C(F)(F)F)cc(C(F)(F)F)c4)c3)nn2)cc1,91.7%
7,COc1ccc(C(=O)/C=C/c2ccccc2Cl)cc1S(N)(=O)=O,106%
8,O=C(/C=C/c1cccc(OCc2ccc(F)cc2)c1)c1nc2ccccc2[nH]1,13.8%
9,Cc1cc(=O)oc2cc(OCCCOc3ccc(/C=C/C(=O)Nc4ccccc4N)cc3)ccc12,-53.6% (active)
10,S=C(Nc1ccc(OCc2nc3ccccc3[nH]2)cc1)NC1CCCCC1,110%
11,N#Cc1c(-c2ccccc2Cl)cc(-c2c[nH]c3ccccc23)[nH]c1=O,114%
12,CC1=C(C(=O)OCc2ccccc2)C(c2c(O)cc(O)cc2O)n2c(nc3ccccc32)N1 (stereo not given),63.5%
13,CCOc1ccc(-c2c(C#N)c(-c3ccc(Cl)cc3)nc3n[nH]c(-c4ccc(Cl)cc4)c23)cc1OC,29%
14,Cc1ccc(Cc2cnc(NC(=O)c3ccc(/C=C4\SC(=S)N(C)C4=O)cc3)s2)cc1,24.4%
15,Cc1ccc(C(=O)CSc2nc3ccc(F)cc3c(=O)n2-c2ccc(Cl)cc2)cc1,69.9%
16,C[C@H](Nc1nc(NCCc2ccccc2)nc2ccccc12)c1ccccc1,-93.7% (active)
17,COc1cc(-c2ccc(/C=N/NC(=O)c3[nH]c4ccc(Br)cc4c3-c3ccccc3)s2)cc(OC)c1OC,108%
18,OCNc1ccc(-n2cnc3cc(-c4ccc(O)cc4)ccc32)cc1C(F)(F)F,43.5%

row,SMILES,growth
1,COc1cc(OC)cc(C(=O)Nc2cccc(-c3cn(-c4ccc(S(N)(=O)=O)cc4)nn3)c2)c1,109%
2,COc1ccc2[nH]c(O)c(N=NC(=O)COc3ccc(NC(=O)Nc4ccccc4)cc3)c2c1,53.6%
3,Cc1ccc2c(N)c(C(=O)Nc3ccc(OC(F)(F)F)cc3)sc2n1,92.4%
4,COc1cc(/C=C/C(=O)c2ccc(C)cc2)ccc1Oc1nc(Nc2ccc(F)cc2)nc(N(C)C)n1,86.8%
5,N#Cc1c(NCc2ccccc2)n[nH]c1Nc1ccccc1,-8.53% (active)
6,CC(C)c1sc(NC(=O)c2cc(NC(=O)c3cc(NC(=O)c4cscn4)cn3C)cn2C)nc1C(=O)NCCCN(C)C,-63% (active)
7,CCOc1ccc(C(=O)NC(=S)Nc2ccc(S(N)(=O)=O)cc2)cc1,119% [100 µM]
8,Nc1cccc(SCc2cc3ccccc3[nH]c2=O)c1,29%
9,CC1=C(C(=O)c2ccccc2)C(c2ccc(-n3cncn3)cc2)n2c(nc3ccccc32)N1 (stereo not given),95.4%
10,O=C(c1ccc(OCCN2CCOCC2)cc1)C1[C@H](c2ccc(Cl)cc2)[C@@H](c2ccccc2)NC12C(=O)Nc1ccc(Cl)cc12 (stereo not given in full),-20.1% (active)
11,CCCCCCCCc1ccc(S(=O)(=O)Nc2ccc(CC)cc2C(=O)O)cc1,121%
12,COc1cc2oc(-c3cccc(C(=O)Nc4cccc([N+](=O)[O-])c4)c3)cc(=O)c2c(OC)c1OC,91%
13,C=C1CC[C@@H]2[C@]3(C)COC(c4ccccc4)O[C@@H]3CC[C@@]2(C)[C@@H]1C/C=C1/C(=O)OCC1OC(C)=O (stereo not given in full),-76.4% (active)
14,C=C1CC[C@@H]2[C@]3(C)COC(c4cn[nH]c4-c4ccc(C)cc4)O[C@@H]3CC[C@@]2(C)[C@@H]1C/C=C1/C(=O)OCC1O (stereo not given in full),12.8%
15,CC(C)CSc1nc(NCCc2c[nH]c3ccccc23)c(C#N)c(-c2ccc(Cl)cc2)n1,41%
16,NS(=O)(=O)c1ccc(-n2cc(-c3cccc(NC(=O)c4cc(Cl)cc(Cl)c4)c3)nn2)cc1,76.4%
17,C=C1CCC2C3(C)COC(c4ccc(F)cc4)OC3CCC2(C)C1C/C=C1/C(=O)OCC1O (stereo not given),-50.6% (active)
